From PubChem BioAssay
RmlCD inh mix: inhibitors of RmlC and RmlD coupled enzymes; inhibition, % at 5.5 µM; RmlC/RmlD coupled enzyme inhibition, 384-well mixture HTS; 110,000 tested, 0.39% active; in the data active means inhibition above about 30%, passing the limit was not always enough
HIV RNase H inh-1: blocks HIV-1 RNase H cleavage of RNA/DNA duplex; RT-RNase H RNA/DNA duplex cleavage, fluorescence; inhibition, % at 10 µM; 65,000 tested, 1.9% active; AID 565; in the data active means inhibition above about 50%
HIV RNase H inh-2: confirmation of HIV-1 reverse transcriptase RNase H inhibitors; shares compounds with HIV RNase H inh-1; Recombinant RT RNase H, fluorescent RNA/DNA duplex cleavage; inhibition, % at 10 µM; 1,000 tested, 39% active; AID 651; in the data active means inhibition above about 48%
An asterisk follows results filed as active; i = inactive; u = inconclusive; x = no result given. This is one part of a sample in which hits are shown more often than they occur.

SMILES	RmlCD inh mix	HIV RNase H inh-1	HIV RNase H inh-2
COc1ccc(-c2cc(C(=O)Nc3ccccc3SC)no2)cc1OC	3	91*	4
CCOC(=O)N1CCC(N2Cc3cccc(C(=O)NCc4ccccc4OC)c3C2=O)CC1	-7	-32	x
Cc1ccc2nc3c(cc(C#N)c(=O)n3CCN3CCOCC3)c(=O)n2c1	x	-1	x
CCOC(=O)CSc1nc2cc(OCC)ccc2cc1C#N	-5	-7	x
O=C(CSc1nnc(-c2ccccc2)o1)Nn1cnnc1	12	-3	x
CCOc1ccc2oc(-c3ccccc3)c(C(=O)O)c2c1	26	-7	x
N#Cc1c(-c2ccco2)c2c([nH]c1=S)CCCC2	-5	82*	36
CC1SC(c2cccc(Cl)c2)NC1=O (stereo unspecified)	-2	60*	14
COc1ccccc1-c1nnc(NC(=O)c2ccc(S(=O)(=O)N(C)C)cc2)o1	6	2	x
CCC(C)NC(=O)Cn1nc([N+](=O)[O-])c(Cl)c1C (stereo unspecified)	85	x	x
CN1CCN(C2=C(Cl)C(=O)N(c3ccc(Cl)cc3)C2=O)CC1	-8	82*	40
COc1ccccc1N(O)C1CC(=O)N(c2ccc(F)cc2)C1=O (stereo unspecified)	-5	63*	20
COC(=O)Nc1ccccc1C(=O)N1CCCCC1	7	-5	x
O=C(c1cccnc1Nc1ccc2c(c1)CCC2)N1CCOCC1	27	84*	9
CCCc1cc(=O)[nH]c(/N=C(/NC(=O)c2ccccc2)Nc2ccc3c(c2)OCCO3)n1	9	61*	48
COc1ccc(-c2noc(CCC(=O)Nc3ccc4c(c3)OCCO4)n2)cc1	-12	-2	x
NC(=O)c1sc2nc(-c3ccco3)ccc2c1N	3	x	x
Cc1cc(C)n(-c2nc3c(c(=O)[nH]c(=O)n3C)n2C)n1	6	-10	x
CCOC(=O)c1c(NC(=O)c2noc3c2CCCC3)sc2c1CCCC2	x	-3	x
O=C(CSc1ncn[nH]1)Nc1ccccc1C(=O)O	-5	-7	x
CCCOc1ccc(NC2=CC(=O)CC(C)(C)C2)cc1	-10	2	x
CCOC(=O)CC(=O)CSc1nc2c(c(C)c1C#N)CCC2	x	-22	x
Cc1sc(-n2c(C)ccc2C)c(C#N)c1C	7	65*	u
COc1ccc(CCNC(=O)CCCn2c(SCC#N)nc3ccccc3c2=O)cc1OC	15	-14	x
COC(=O)c1ccc2c(=O)n(Cc3ccco3)c(SCC(=O)Nc3ccccc3Cl)nc2c1	10	86*	67*
SMILES	RmlCD inh mix	HIV RNase H inh-1	HIV RNase H inh-2
COc1ccc2cc3cc(C(=O)NCc4ccccn4)oc3nc2c1	x	-22	x
O=c1cc(CN2CCN(CCO)CC2)c2cc3c(cc2o1)CCC3	-4	-11	x
CC1(C)Oc2ccc(C(=O)NC3CCCC3)cc2N(CC(=O)NC2CCCCC2)C1=O	7	73*	48
Cc1ccc(NC(=O)CCNS(=O)(=O)c2cccc3nonc23)cc1	-10	-18	x
CCc1ccccc1NC1=NCC(=O)N1C1CCCCC1	x	83*	20
O=C(C1=C[C@H](c2ccc(C(F)(F)F)cc2)C[C@H](OCCCCO)O1)N1CCN(Cc2ccc3c(c2)OCO3)CC1	7	x	x
C=CCOc1ccc(Cl)cc1C(=O)O	-9	-4	x
COc1ccc(S(=O)(=O)N(C)CC(=O)Nc2ccc(C(F)(F)F)cc2)cc1Cl	9	x	x
O=C(NCc1ccco1)c1nn2c(C(F)(F)F)cc(-c3cccs3)nc2c1Br	-6	x	x
CC1CCCC(C(=O)O)N1C(=O)CCSSCCC(=O)N1C(C)CCCC1C(=O)O (stereo unspecified)	-11	x	x
COc1ccc2nc(NC(=O)c3cnccn3)sc2c1	-10	16	x
Cc1ccc(S(=O)(=O)NC(=O)CSc2nc3ccccc3s2)cc1	-9	x	x
O=C(O)C1Sc2[nH]c(=O)sc2C2c3cc(Cl)ccc3OC(=O)C12 (stereo unspecified)	2	72*	20
Cc1ccc(S(=O)(=O)N2CCOC2CNC(=O)C(=O)NCc2cccnc2)cc1 (stereo unspecified)	2	x	x
COc1ccc(C2C(C#N)=C(N)N(c3sc4c(c3C#N)CCCC4)C3=C2C(=O)CC(C)(C)C3)cc1 (stereo unspecified)	8	x	x
Cc1ccc(Cn2nnc3c(=O)n(CC(=O)NCc4ccco4)cnc32)cc1	3	-4	x
Cc1c(C(=O)c2no[n+]([O-])c2C(=O)c2cnn(C)c2C)cnn1C	-11	-1	x
COc1cc(NS(=O)(=O)c2ccc(N)cc2)ncn1	x	-4	x
O=C(Nc1ccccc1)c1ccc2nc(-c3ccco3)c(-c3ccco3)nc2c1	-26	100*	28
CCOC(=O)N1CCC(NCCNC(=O)c2ccccc2)CC1	3	0	x
